The values below come from PubChem BioAssay (NCI).

Some test systems named below: BT-549 breast; MDA-MB-435 melanoma; SW-620 colon; HCT-116 colon; HCC-2998 colon; KM12 colon; MCF7 breast.
Assay in all cases: NCI-60 one-dose screen, 48 h (100 = growth as untreated, 0 = no growth, -100 = all killed)
Common to all, as to conditions: 10 µM unless noted

About 83,000 compounds went through this panel and 20% of them were active in at least one assay; those are over-represented in the sample as a whole.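 Single-concentration screen, 48 h exposure, 96-well plates. Endpoint: percent growth. Below 10 = active.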 Values without a mark were called inactive. Activity calls are given as the source filed them.

For the molecule `C=C1C(=O)O[C@H]2[C@H]1CC/C(COC(=O)/C=C/C(=O)NCc1ccc(Cn3c(=O)sn(-c4ccccc4)c3=O)cc1)=C\CC[C@@]1(C)O[C@@H]21`, the growth is -3.27% (active) in the assay on BT-549 breast; -26.6% (active) with MDA-MB-435 melanoma; -64.5% (active) with SW-620 colon; -79.1% (active) in the assay with HCT-116 colon; 54.4% in the assay with HCC-2998 colon; 49.1% in the assay on KM12 colon.
In the case of `Cc1cc(N2CCCCC2)nc(N(CCNc2ccnc3cc(Cl)ccc23)Cc2ccccn2)n1`, the growth in the assay on BT-549 breast is 64.3%; in the assay with MDA-MB-435 melanoma it was 68.1%; with SW-620 colon, 45.7%; in the assay with MCF7 breast it was 26.2%; in the assay with HCC-2998 colon it was 84.6%; with KM12 colon, 55.2%.
As for `CCCCN(CCCC)CCCn1c(=O)c2sc3ncccc3c2n2nnc(-c3ccccc3)c12`, the growth in the assay on MDA-MB-435 melanoma was -84.2% (active); in the assay on SW-620 colon, 100%; with MCF7 breast, 93.2%; in the assay with HCT-116 colon, 83.6%; in the assay on HCC-2998 colon, 118%; in the assay with KM12 colon, 107%.
With `C[C@H]1[C@H](C)CC[C@]2(C(=O)N3CCN(C)CC3)CC[C@]3(C)C(=CC[C@@H]4[C@@]5(C)C/C(=C/c6cccnc6)C(=O)C(C)(C)[C@@H]5CC[C@]43C)[C@H]12`, the growth in the assay on BT-549 breast is -81.2% (active); in the assay with SW-620 colon it was -49.9% (active); in the assay with MCF7 breast, -73.8% (active); in the assay with HCT-116 colon, -88.2% (active); in the assay on HCC-2998 colon, -92.3% (active); in the assay on KM12 colon, -89.3% (active).
Take `COc1ccc(-c2nc3sc4c(c3c(=O)[nH]2)CCCC4)c2ccccc12`: the growth in the assay with MDA-MB-435 melanoma was -70.3% (active); with SW-620 colon, 18.9%; with MCF7 breast, 9.63% (active); in the assay on HCT-116 colon it was 10.7%; with HCC-2998 colon, 12.3%; in the assay with KM12 colon it was 7.22% (active).
With `C=C(C)[C@@H]1CC[C@]2(CNCCO)CC[C@]3(C)[C@H](CC[C@@H]4[C@@]5(C)CCC(N)[C@@](C)(CO)[C@@H]5CC[C@]43C)[C@@H]12` (some centres not stated), the growth with MDA-MB-435 melanoma was -75.7% (active); in the assay on SW-620 colon, -60.2% (active); with MCF7 breast, -54.2% (active); in the assay on HCT-116 colon, -90.2% (active); with HCC-2998 colon, -8.22% (active).
Regarding `COC(=O)c1ccc(CSc2nnc(-c3ccncc3)o2)cc1`, the growth is 104% in the assay with BT-549 breast; 108% in the assay with SW-620 colon; 96.6% in the assay with MCF7 breast; 97.6% in the assay on HCT-116 colon; 110% with HCC-2998 colon; 109% with KM12 colon.
For `CCCCCCN(CCCCCC)CC(O)c1cccc2ccc(Cl)cc12` (configuration not stated), the growth is 99.2% in the assay with BT-549 breast; 69.9% in the assay on MDA-MB-435 melanoma; 35.7% in the assay with SW-620 colon; 56.5% with MCF7 breast; 16.7% in the assay on HCT-116 colon; 13.1% in the assay with HCC-2998 colon. In addition, the growth in the assay on KM12 colon is 44.5%.
Take `CC(C)n1nc(C#Cc2cccc3cc(-c4cccc(C(F)(F)F)c4)ncc23)c2c(N)ncnc21`: the growth is 97.7% in the assay on BT-549 breast; 67.3% in the assay on MDA-MB-435 melanoma; 71.8% in the assay on SW-620 colon; 75.7% with MCF7 breast; 31.4% with HCT-116 colon; 98.1% in the assay on HCC-2998 colon. Also, in the assay with KM12 colon, the growth was 60.9%.
For the molecule `Nc1c(C(=O)c2ccc(Cl)s2)sc2nc3c(cc12)CCCC3`, the growth in the assay on MDA-MB-435 melanoma was 119%; in the assay with SW-620 colon it was 106%; with MCF7 breast it was 41.3%; in the assay with HCC-2998 colon, 111%; in the assay on KM12 colon, 96.6%.
As for `Nc1ccc(S(=O)(=O)Nc2ccsc2-c2nc(-c3ccccc3)no2)cc1`, the growth in the assay on BT-549 breast is 59%; in the assay with MDA-MB-435 melanoma it was 3.96% (active); in the assay with SW-620 colon it was 29.8%; in the assay with HCT-116 colon, 38.4%; with HCC-2998 colon, 79.4%; in the assay with KM12 colon, 33.6%.
With `C=C1C(=O)O[C@H]2[C@H]1CC/C(Cn1cc(CNCCc3c[nH]c4ccc(Cl)cc34)nn1)=C\CC[C@@]1(C)O[C@@H]21`, the growth with BT-549 breast was 74.7%; in the assay with SW-620 colon, 2.69% (active); with MCF7 breast, 42.9%; in the assay with HCT-116 colon, 11.2%; in the assay on HCC-2998 colon, 103%; with KM12 colon it was 82.9%.
For `CS(=O)(=O)c1ccc(-c2[nH]c3ccc(F)cc3c2/C=N/NC(N)=S)cc1`, the growth in the assay on BT-549 breast is 39.3%; with MDA-MB-435 melanoma, -16.3% (active); in the assay with SW-620 colon it was 21.3%; in the assay on MCF7 breast it was 19.3%; with HCT-116 colon, 8.16% (active); in the assay on HCC-2998 colon it was 24.3%. Also, the growth in the assay with KM12 colon is 18.5%.
On to `CC(C)(C)Nc1c(-c2c3ccccc3cc3ccccc23)nc2ccccn12`, for which the growth was 92.1% in the assay on BT-549 breast; 90.1% in the assay on MDA-MB-435 melanoma; 67.3% in the assay on SW-620 colon; 46.2% with HCT-116 colon; 86% with HCC-2998 colon; 61.4% in the assay with KM12 colon.
For the molecule `Cc1csc(NC(=O)c2sc3nc(-c4cccs4)ccc3c2N)n1`, the growth in the assay on MDA-MB-435 melanoma is 108%; in the assay on SW-620 colon it was 99.4%; in the assay with MCF7 breast, 71.3%; in the assay on HCC-2998 colon, 114%; with KM12 colon, 92.9%.
In the case of `COc1ccc(OC)c(Nc2nc3nonc3nc2Nc2cc(OC)ccc2OC)c1`, the growth was 43.1% in the assay on MDA-MB-435 melanoma; 57.3% in the assay with SW-620 colon; 17.6% in the assay on HCT-116 colon; 56.7% in the assay on HCC-2998 colon; 67.4% in the assay on KM12 colon.
Turning to `COc1ccc(OC)c(Nc2nc3nonc3nc2Nc2cccc(Br)c2)c1`, the growth was 14.9% in the assay with MDA-MB-435 melanoma; 11.7% with SW-620 colon; 5.95% (active) in the assay on MCF7 breast; 10.9% in the assay with HCT-116 colon; 25% with HCC-2998 colon; 7.96% (active) in the assay on KM12 colon.
In the case of `Nc1c(C(=O)c2ccccc2)nnc2ncnn12`, the growth is 110% with MDA-MB-435 melanoma; 106% in the assay on SW-620 colon; 97.2% with MCF7 breast; 105% with HCT-116 colon; 97.6% with HCC-2998 colon; 105% with KM12 colon.
